# Test results from PubChem BioAssay AID1159580 (chemical genetic matrix, 2015).
# Where “and” joins values, the source holds several entries; their conditions need not be identical. Identical values can stand only once. The whole screen tested about 5,500 compounds, of which about 2,000 (36%) were called active. Roughly 18% stayed inconclusive and do not appear here. Some of the results follow. A number with no mark means an inactive call. Cut-off read from the data, not from the text of the source: active = normalized growth mostly below about 0.91 (no sharp cut-off); inconclusive = no clear call, values can overlap the other calls; inactive = mostly above about 0.92.
# Experiment: chemical genetic growth profiling, strain panel (AID 1159580);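 note: tested at 20 µM; growth read once vehicle control cultures reached saturation at 30 °C; 1 = growth at the plate median or of vehicle wells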
# Settings: growth OD
smiles,measurement,setting,value
CN(C)CCC=C1c2ccccc2CCc2ccccc21,normalized growth,"S. cerevisiae deletion strains, locus YJR066W, strain TOR1, stronger effect = lower value",0.983
same,normalized growth,"S. cerevisiae deletion strains, locus YJR075W, strain HOC1, stronger effect = lower value",0.981
same,normalized growth,"S. cerevisiae deletion strains, locus YKL009W, strain mrt4, stronger effect = lower value",0.998
same,normalized growth,"S. cerevisiae deletion strains, locus YKL068W, stronger effect = lower value",0.998
same,normalized growth,"S. cerevisiae deletion strains, locus YKL085W, strain MDH1 (second series), stronger effect = lower value",0.996
same,normalized growth,"S. cerevisiae deletion strains, locus YKL085W, strain MDH1, stronger effect = lower value",0.996
same,normalized growth,"S. cerevisiae deletion strains, locus YKL160W, strain elf1, stronger effect = lower value",1.01
same,normalized growth,"S. cerevisiae deletion strains, locus YKL190W, strain CNB1, stronger effect = lower value",1.01
same,normalized growth,"S. cerevisiae deletion strains, locus YKR001C, strain vps1, stronger effect = lower value",0.985
same,normalized growth,"S. cerevisiae deletion strains, locus YKR026C, strain gcn3, stronger effect = lower value",0.998
same,normalized growth,"S. cerevisiae deletion strains, locus YKR091W, strain srl3, stronger effect = lower value",0.964
same,normalized growth,"S. cerevisiae deletion strains, locus YLL001W, strain dnm1, stronger effect = lower value",1.02
same,normalized growth,"S. cerevisiae deletion strains, locus YLL026W, stronger effect = lower value",1
same,normalized growth,"S. cerevisiae deletion strains, locus YLL041C, strain sdh2, stronger effect = lower value",0.986
same,normalized growth,"S. cerevisiae deletion strains, locus YLR027C, strain aat2, stronger effect = lower value",0.997
same,normalized growth,"S. cerevisiae deletion strains, locus YLR039C, strain RIC1, stronger effect = lower value",1.05
same,normalized growth,"S. cerevisiae deletion strains, locus YLR058C, strain SHM2, stronger effect = lower value",1.01
same,normalized growth,"S. cerevisiae deletion strains, locus YLR102C, strain apc9, stronger effect = lower value",0.987
same,normalized growth,"S. cerevisiae deletion strains, locus YLR113W, strain HOG1, stronger effect = lower value",1.02
same,normalized growth,"S. cerevisiae deletion strains, locus YLR221C, strain rsa3, stronger effect = lower value",0.94
same,normalized growth,"S. cerevisiae deletion strains, locus YLR258W, strain gsy2, stronger effect = lower value",0.972
same,normalized growth,"S. cerevisiae deletion strains, locus YLR262C, strain YPT6 (second series), stronger effect = lower value",1.06
same,normalized growth,"S. cerevisiae deletion strains, locus YLR262C, strain YPT6, stronger effect = lower value",1.1
same,normalized growth,"S. cerevisiae deletion strains, locus YLR268W, strain sec22, stronger effect = lower value",0.998
same,normalized growth,"S. cerevisiae deletion strains, locus YLR320W, strain mms22, stronger effect = lower value",0.95
same,normalized growth,"S. cerevisiae deletion strains, locus YLR330W, strain CHS5, stronger effect = lower value",1.01
same,normalized growth,"S. cerevisiae deletion strains, locus YLR342W, strain FKS1 (second series), stronger effect = lower value",0.981
same,normalized growth,"S. cerevisiae deletion strains, locus YLR342W, strain FKS1, stronger effect = lower value",0.963
same,normalized growth,"S. cerevisiae deletion strains, locus YLR357W, strain rsc2, stronger effect = lower value",0.92
same,normalized growth,"S. cerevisiae deletion strains, locus YLR370C, strain arc18, stronger effect = lower value",0.956
same,normalized growth,"S. cerevisiae deletion strains, locus YLR371W, strain rom2, stronger effect = lower value",1
same,normalized growth,"S. cerevisiae deletion strains, locus YLR384C, strain iki3, stronger effect = lower value",0.988
same,normalized growth,"S. cerevisiae deletion strains, locus YLR418C, strain cdc73, stronger effect = lower value",0.985
same,normalized growth,"S. cerevisiae deletion strains, locus YML016C, strain PPZ1, stronger effect = lower value",1
same,normalized growth,"S. cerevisiae deletion strains, locus YML032C, strain rad52, stronger effect = lower value",0.993
same,normalized growth,"S. cerevisiae deletion strains, locus YML120C, strain ndi1, stronger effect = lower value",0.986
same,normalized growth,"S. cerevisiae deletion strains, locus YML124C, strain tub3, stronger effect = lower value",0.99
same,normalized growth,"S. cerevisiae deletion strains, locus YMR058W, strain fet3, stronger effect = lower value",0.979
same,normalized growth,"S. cerevisiae deletion strains, locus YMR078C, strain ctf18, stronger effect = lower value",1
same,normalized growth,"S. cerevisiae deletion strains, locus YMR125W, strain sto1, stronger effect = lower value",0.924
same,normalized growth,"S. cerevisiae deletion strains, locus YMR129W, stronger effect = lower value",0.971
same,normalized growth,"S. cerevisiae deletion strains, locus YMR205C, strain PFK2, stronger effect = lower value",0.995
same,normalized growth,"S. cerevisiae deletion strains, locus YMR223W, strain ubp8, stronger effect = lower value",1
same,normalized growth,"S. cerevisiae deletion strains, locus YMR231W, strain pep5, stronger effect = lower value",0.987
same,normalized growth,"S. cerevisiae deletion strains, locus YMR263W, strain SAP30, stronger effect = lower value",1.01 and 1.02
same,normalized growth,"S. cerevisiae deletion strains, locus YMR307W, strain GAS1, stronger effect = lower value",1.04 and 1.01
same,normalized growth,"S. cerevisiae deletion strains, locus YNL067W, strain RPL9B, stronger effect = lower value",1.01
same,normalized growth,"S. cerevisiae deletion strains, locus YNL071W, strain lat1, stronger effect = lower value",0.998
same,normalized growth,"S. cerevisiae deletion strains, locus YNL153C, strain GIM3, stronger effect = lower value",1 and 0.972
same,normalized growth,"S. cerevisiae deletion strains, locus YNL175C, strain NOP13, stronger effect = lower value",1.01
same,normalized growth,"S. cerevisiae deletion strains, locus YNL183C, strain NPR1, stronger effect = lower value",0.998
same,normalized growth,"S. cerevisiae deletion strains, locus YNL197C, strain WHI3, stronger effect = lower value",1.06
same,normalized growth,"S. cerevisiae deletion strains, locus YNL209W, strain ssb2, stronger effect = lower value",0.897 (active)
same,normalized growth,"S. cerevisiae deletion strains, locus YNL224C, strain SQS1, stronger effect = lower value",1.03
same,normalized growth,"S. cerevisiae deletion strains, locus YNL233W, strain BNI4, stronger effect = lower value",1.01
same,normalized growth,"S. cerevisiae deletion strains, locus YNL248C, strain rpa49, stronger effect = lower value",0.915
same,normalized growth,"S. cerevisiae deletion strains, locus YNL250W, strain rad50, stronger effect = lower value",0.995
same,normalized growth,"S. cerevisiae deletion strains, locus YNL271C, strain bni1, stronger effect = lower value",1
same,normalized growth,"S. cerevisiae deletion strains, locus YNL298W, strain CLA4, stronger effect = lower value",0.991
same,normalized growth,"S. cerevisiae deletion strains, locus YNL307C, strain MCK1, stronger effect = lower value",0.999
same,normalized growth,"S. cerevisiae deletion strains, locus YNL322C, strain KRE1 (second series), stronger effect = lower value",0.997
same,normalized growth,"S. cerevisiae deletion strains, locus YNL322C, strain KRE1, stronger effect = lower value",1.01
same,normalized growth,"S. cerevisiae deletion strains, locus YNR049C, strain mso1, stronger effect = lower value",0.974
same,normalized growth,"S. cerevisiae deletion strains, locus YNR052C, strain pop2, stronger effect = lower value",0.998
same,normalized growth,"S. cerevisiae deletion strains, locus YOL012C, strain htz1",1.09
same,normalized growth,"S. cerevisiae deletion strains, locus YOL147C, strain pex11, stronger effect = lower value",1
same,normalized growth,"S. cerevisiae deletion strains, locus YOR001W, strain rrp6, stronger effect = lower value",0.971
same,normalized growth,"S. cerevisiae deletion strains, locus YOR061W, strain CKA2, stronger effect = lower value",1.01
same,normalized growth,"S. cerevisiae deletion strains, locus YOR069W, strain VPS5, stronger effect = lower value",1.01
same,normalized growth,"S. cerevisiae deletion strains, locus YOR070C, strain gyp1, stronger effect = lower value",0.975
same,normalized growth,"S. cerevisiae deletion strains, locus YOR080W, strain dia2, stronger effect = lower value",0.987
same,normalized growth,"S. cerevisiae deletion strains, locus YOR083W, strain WHI5 (second series), stronger effect = lower value",1.08
same,normalized growth,"S. cerevisiae deletion strains, locus YOR083W, strain WHI5, stronger effect = lower value",0.975
same,normalized growth,"S. cerevisiae deletion strains, locus YOR106W, strain vam3, stronger effect = lower value",0.96
same,normalized growth,"S. cerevisiae deletion strains, locus YOR136W, strain idh2, stronger effect = lower value",0.984
same,normalized growth,"S. cerevisiae deletion strains, locus YOR144C, strain elg1, stronger effect = lower value",0.977
same,normalized growth,"S. cerevisiae deletion strains, locus YOR184W, strain ser1, stronger effect = lower value",0.991
same,normalized growth,"S. cerevisiae deletion strains, locus YOR231W, strain MKK1, stronger effect = lower value",1.05
same,normalized growth,"S. cerevisiae deletion strains, locus YOR265W, strain rbl2, stronger effect = lower value",0.98
same,normalized growth,"S. cerevisiae deletion strains, locus YOR270C, strain vph1, stronger effect = lower value",0.87
same,normalized growth,"S. cerevisiae deletion strains, locus YOR290C, strain snf2, stronger effect = lower value",0.938
same,normalized growth,"S. cerevisiae deletion strains, locus YOR316C, strain cot1, stronger effect = lower value",0.993
same,normalized growth,"S. cerevisiae deletion strains, locus YPL051W, strain arl3, stronger effect = lower value",0.957
same,normalized growth,"S. cerevisiae deletion strains, locus YPL078C, strain atp4, stronger effect = lower value",0.994
same,normalized growth,"S. cerevisiae deletion strains, locus YPL106C, strain sse1, stronger effect = lower value",0.987
same,normalized growth,"S. cerevisiae deletion strains, locus YPL240C, strain hsp82, stronger effect = lower value",0.991
same,normalized growth,"S. cerevisiae deletion strains, locus YPL256C, strain CLN2, stronger effect = lower value",1.06
same,normalized growth,"S. cerevisiae deletion strains, locus YPR119W, strain clb2, stronger effect = lower value",1
same,normalized growth,"S. cerevisiae deletion strains, locus YPR141C, strain kar3, stronger effect = lower value",1
same,normalized growth,"S. cerevisiae deletion strains, locus YPR163C, strain tif3, stronger effect = lower value",0.999
same,normalized growth,"S. cerevisiae deletion strains, locus YPR167C, strain met16, stronger effect = lower value",1
same,normalized growth,"S. cerevisiae deletion strains, strain wtn01, stronger effect = lower value",0.982
same,normalized growth,"S. cerevisiae strains, strain wild type, stronger effect = lower value",1.01
